# Compound activity from PubChem BioAssay.
# Shown are actives, neighbours in structure and some others; about 6.5% of the full set was active somewhere.
# Lassa entry inh – qHTS for Inhibitors of binding or entry into cells for Lassa Virus; 300,000 tested, 1.2% active; Potency, µM (highest dose often 37.9 µM), without a hit: at the top dose activity change, negative = inhibition, most hits filed as inhibitors; Lassa virus pseudotype entry inhibition, cell reporter; AID 540256, 2011; calls by dose curve; tested in HEK293 cells; further: potency means the concentration at half of the fitted maximal effect; nearly all actives have a fitted effect of over 50% in size
# VACV Venus inh – qHTS for Stage-Specific Inhibitors of Vaccinia Orthopoxvirus: Venus Reporter Primary qHTS; Potency, µM (series often up to 36.5 µM), inactives show at the highest dose activity change, negative = inhibition, hits mostly inhibitors; Vaccinia virus Venus reporter expression, fluorescence; 330,000 tested, 0.46% active; AID 720580, 2013; calls by dose curve; tested in A549 cells; further: potency means the concentration at half of the fitted maximal effect; nearly all actives have a fitted effect of over 30% in size
# FMDV antiviral – High Throughput Screening for Foot and Mouth Disease Virus Antivirals; Potency, µM (titrated, usually from 57.9 µM), inactives show top-dose activity change, negative = inhibition, actives largely listed as inhibitors; AID 1159524, 2015; 410,000 tested, 1.2% active; FMDV antiviral cell-based qHTS; calls by dose curve; tested in HEK293T cells; further: read-out not given here; potency means the concentration at half of the fitted maximal effect; nearly all actives have a fitted effect of over 45% in size
# HCMV antiviral – qHTS Assay for inhibitors of the human cytomegalovirus (HCMV); AID 1259415, 2018; 410,000 tested, 4.5% active; HFF cells, HCMV-luciferase reporter, 72 h; stronger effect = lower value; activity change, negative = inhibition, % at 57.5 µM; in the data active means activity change below about -60%; inconclusive means no clear call, values can overlap the other calls; inactive means above about -39%
#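 Luciferase read-out from HCMV-luciferase-infected HFFs (MOI 1 PFU/cell) 72 h post infection at 37C; compounds added after 16 h cell attachment; activity normalized between buffer-only basal and Salinomycin (10uM) inhibitor controls.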
# Vaccinia mCherry – qHTS for Stage-Specific Inhibitors of Vaccinia Orthopoxvirus: mCherry Reporter Primary qHTS | Potency, µM (highest dose often 36.5 µM), for inactives: at the top dose activity change, negative = inhibition, usual class: inhibitors | AID 720579, 2013 | 310,000 tested, 0.63% active | Vaccinia virus mCherry reporter infection, fluorescence; calls by dose curve; tested in A549 cells; further: potency means the concentration at half of the fitted maximal effect; nearly all actives have a fitted effect of over 35% in size
# MARV entry inh – qHTS for inhibitors of binding or entry into cells for Marburg Virus; AID 540276, 2011; Marburg virus pseudotyped entry inhibition, cell reporter; Potency, µM (doses to about 37.8 µM), inactives show at the top dose activity change, negative = inhibition, hits mostly inhibitors; 300,000 tested, 1.8% active; calls by dose curve; tested in HEK293 cells; further: potency means the concentration at half of the fitted maximal effect
# An asterisk follows results filed as active; i = inactive; ? = inconclusive; nt = no result given; ! = a repeat was not active; [ ] = dose if it differs, or a comment. On the % scale 0 is the no-effect control and ±100 the full control effect.
SMILES,Lassa entry inh,VACV Venus inh,FMDV antiviral,HCMV antiviral,Vaccinia mCherry,MARV entry inh
Cn1cc(/C=N\NC(=O)C2COc3ccccc3O2)c2ccccc21 (stereo not given),-10%,nt,nt,84,nt,-2%
Cc1cc(Br)c2nc(-c3ccc(F)cc3)c(Cc3cccc(Cl)c3)n2c1,nt,nt,nt,71,nt,nt
CC(C)(C)OC(=O)N1CCN(c2nc(-c3cccs3)nc3ccccc23)CC1,nt,-13%,nt,nt,i,nt
COc1cc(C2C3=C(Nc4ncnn42)c2ccccc2CC3)cc(OC)c1OC (stereo not given),?,nt,8%,-89*,nt,0.73µM*!
Cc1nn(Cc2c(Cl)cccc2Cl)c(C)c1NC(=O)c1sc2ccccc2c1Cl,-31%,-24%,0%,-85*,?,?
CCN(CC)CCNC(=O)c1ccc(NC(=O)c2cccc(S(=O)(=O)N3CCc4ccccc43)c2)cc1,-4%,-26%,-9%,?,?,8.9µM*
C/C(=C1/C=Nc2ccccc21)c1ccc(N(C)C)cc1,nt,-15%,nt,nt,20%,nt
c1ccc(CN=C2NN=C(c3ccccc3)CS2)cc1,-21%,-13%,16%,-30,-16%,?
c1cnc2c(c1)ccc1cccnc12,3.7µM*,?,-6%,-99*,3.5µM*,5.8µM*
O=S(=O)(Nc1cc(S(=O)(=O)N2CCOCC2)ccc1NCC1CCCO1)c1ccc(F)cc1 (stereo not given),-3%,?,40%,-15,2.2µM*,?
COc1ncc2nc(-c3ccc(Cl)cc3)c(=O)n(Cc3cccs3)c2n1,nt,nt,-20%,nt,nt,nt
COc1cccc(NC(=O)N2CCN(c3nc(-c4cccc(OC)c4)cs3)CC2)c1,nt,nt,32µM*,-71*,nt,nt
COc1ccc(N2CCN(C(=O)c3ccc4c(=O)n(CCc5ccc(OC)c(OC)c5)c(=O)[nH]c4c3)CC2)cc1,-26%,-14%,28µM*,-37,-22%,11µM*
CCN(CC)CCN1C(=O)C(=O)/C(=C(/O)c2c(C)[nH]c(C(=O)OC)c2C)[C@@H]1c1ccc(OC)cc1,nt,nt,nt,nt,nt,22%
COCCCNC(=O)c1ccc2c(c1)N=C(C)c1c(C)ccc(C)c1S2,?,-29%,-25%,nt,-30%,?
CCOc1ccc(C[C@H]2CC(=O)NC2=O)cc1,nt,nt,nt,nt,nt,0%
C=CC[C@@H]1C=C[C@@H](O/N=C\C[C@@H]2C=C[C@H](OC(C)=O)[C@H](COC(C)=O)O2)[C@@H](CO)O1,nt,nt,nt,nt,nt,4%[14.2 µM]
CCC(=NNC(=O)c1ccc2c(c1)nc(C)n2CC)c1cc(F)ccc1O,?,?,-18%,?,10µM*,?
COC(=O)[C@@H]1CCCN1Cc1ccc2c(c1)CN(Cc1coc3ccccc3c1=O)CCO2,nt,14%,16%,nt,-4%,nt
O=C(CN1Cc2ccccc2OC(c2ccsc2)C1)NCC1OCCc2ccccc21 (stereo not given),nt,0%,0%,nt,0%,nt
CCOc1cc2[nH]c(=O)n(CCC(=O)N3CCN(c4ccccc4)CC3)c(=O)c2cc1OCC,15%[46.1 µM],-5%,-21%,-2,-14%,nt
CCCC(=O)N1CCN(c2ccc(NC(=S)NC(=O)c3cccc(C)c3)cc2)CC1,?,4%,16µM*,?,-7%,?
COC(=O)c1ccc(NC(=O)CC2Nc3cc(C)c(C)cc3NC2=O)cc1 (stereo not given),?,-17%[7.34 µM],?,-99*,-17%[7.34 µM],12%[46.1 µM]
CCOc1ccc(Nc2nc(-c3cccc(Cl)c3)c3c(n2)-c2ccccc2OC3)cc1,14%[46.1 µM],-14%,-18%,-75*,-12%,-1%[46.1 µM]
O=S(=O)(c1ccc(Cl)cc1)N1CCC(c2ccncc2)CC1,?,-16%,?,9,i,nt
CCc1nc2ccccc2nc1N1CCN(S(=O)(=O)c2ccc(Cl)cc2)CC1,?,-18%,?,0,i,11µM*
CCN1CCCC1CNC(=O)c1cnn(-c2nccc(-c3ccc(C)o3)n2)c1C1CC1 (stereo not given),nt,-7%,-8%,nt,-16%,nt
COC(=O)[C@H]1CC(=O)N[C@@H]1c1ccc(OC(C)C)c(OC)c1,nt,nt,nt,-3,nt,nt
COc1ccc(N2CCN(C(=O)CN(C)S(=O)(=O)c3cccs3)CC2)cc1,-12%,-16%,-7%,-100*!,-5%,21%[46.1 µM]
